# The list is not random: actives were taken first. Their share in the collection is about 4.5%.
# Caspase-1 inhib: caspase-1 (human) inhibition, allosteric or competitive; Potency, µM (doses to about 57.5 µM), for the others: at the highest dose activity change, negative = inhibition, actives largely listed as inhibitors; P29466; Caspase-1 enzyme, Ac-WEHD-AFC fluorogenic rate; hit rate 0.03% among 75,000;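 also: plate controls were vehicle for no effect and no substrate for full effect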
# GBA activity: modulators of human glucocerebrosidase; P04062; AID 360; Potency, µM; hit rate 1.1% among 48,000; purified enzyme, resorufin glucoside fluorescence (screen aimed at inhibitors), 20 min; in the data active = potency below about 15 µM; inconclusive = mostly about 16 µM to 33 µM;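 also: the screen sought inhibitors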
# Target sequence (P04062 whole entry, looked up): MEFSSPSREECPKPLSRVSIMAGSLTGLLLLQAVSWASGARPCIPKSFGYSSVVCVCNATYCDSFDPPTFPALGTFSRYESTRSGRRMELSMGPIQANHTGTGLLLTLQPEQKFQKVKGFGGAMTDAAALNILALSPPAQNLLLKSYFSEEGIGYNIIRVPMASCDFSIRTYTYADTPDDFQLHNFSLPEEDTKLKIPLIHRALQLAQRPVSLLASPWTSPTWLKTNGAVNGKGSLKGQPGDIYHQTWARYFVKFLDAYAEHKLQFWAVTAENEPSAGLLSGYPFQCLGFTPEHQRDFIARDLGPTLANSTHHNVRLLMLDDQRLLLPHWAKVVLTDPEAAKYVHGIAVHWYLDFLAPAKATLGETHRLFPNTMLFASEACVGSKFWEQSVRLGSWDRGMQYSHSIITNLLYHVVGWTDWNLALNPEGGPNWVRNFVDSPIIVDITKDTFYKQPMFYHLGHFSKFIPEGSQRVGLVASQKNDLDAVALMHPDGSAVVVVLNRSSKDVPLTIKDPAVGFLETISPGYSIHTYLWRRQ
#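 Normal human glucocerebrosidase (0.2 nM final) was assayed with resorufin β-D-glucopyranoside (30 uM final) in 50mM citric acid/KH2PO4, 10mM sodium taurocholate, 0.01% tween-20, pH 5.9. Compounds were titrated; fluorescence (Ex 548, Em 600) read after 20 min at RT.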
# Casp7 inh: allosteric or competitive inhibitors of human caspase-7; P55210; recombinant caspase-7, Ac-DEVD-AFC fluorescence rate; Potency, µM (series often up to 57.5 µM), inactives show at the top dose activity change, negative = inhibition, hits mostly inhibitors; hit rate 0.02% among 75,000; AID 889; active = well fitted inhibition curve with a large enough effect in the main read-out, with a control signal flat, not every such curve was filed as active; inconclusive = small, poorly fitted or top-dose-only effect, or a change in a side signal; also: % of control where 0% means no effect
# ERK AVP inh: vasopressin-driven ERK pathway inhibition | hit rate 0.99% among 72,000 | AID 995 | Potency, µM (doses to about 57.5 µM), for the others: at the highest dose activity, negative = inhibition, actives largely listed as inhibitors | HEK293-V1b, vasopressin-stimulated pERK AlphaScreen; also: % is scaled to controls: 0 for no effect and ±100 for the full control effect; nearly all actives have a fitted effect of over 55% in size
#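 qHTS, compounds titrated on V1b-expressing HEK293 cells. Preincubation 30 min at 37C, vasopressin 25 nM for 5 min, lysis 10 min, bead incubation 5 hr at room temperature.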
# HEK293 cAMP ctrl: counter-screen for TSHR agonists: cAMP increase in parental HEK293; AID 938; hit rate 2.5% among 73,000; parental HEK293 CNG cAMP sensor, membrane potential fluorescence; Potency, µM (series often up to 57.1 µM), for inactives: at the highest dose activation, usual class: activators; also: % of control where 0% means no effect; nearly all actives have a fitted effect of over 55% in size
#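 Parental HEK 293 cells stably expressing a modified CNG channel (no TSHR) report cAMP rise as membrane depolarization. Membrane potential dye with 100 uM RO 20-1724 was loaded for 60 min at room temperature, then compound added for 30 min; fluorescence read at 590 nm.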
# TSHR agonist: agonists of human thyroid stimulating hormone receptor | P16473 | HEK293-CNG-TSHR cells (CNG channel as cAMP sensor), membrane potential dye, cAMP | Potency, µM (series often up to 57.1 µM), inactives show at the top dose activation, actives largely listed as activators | hit rate 0.48% among 73,000 | AID 926; active = well fitted activation curve with a large enough effect in the main read-out, with a control signal flat, not every such curve was filed as active; inconclusive = small, poorly fitted or top-dose-only effect, or a change in a side signal; inactive = no such curve, though single readings can be large or run the other way; % of control where 0% means no effect;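 also: the control signal comes from parental cells without the receptor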
#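 HEK 293 cells stably expressing TSHR and a modified CNG channel, with CNG-only parental cells as counterscreen, were preloaded 60 min at room temperature with membrane potential dye containing 100 uM RO 20-1724. Compound exposure was 30 min, and depolarization was read as fluorescence at 590 nm.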
# An asterisk follows results filed as active; i = inactive; ? = inconclusive; · = not tested or not shown; [ ] = remark or other dose. Unless noted, calls follow the shape of the dose curve; as a rule, active = well fitted curve in the direction sought with a large enough effect; inconclusive = small, poorly fitted or top-dose-only effect, or another doubt; inactive = no such curve, though single readings can be large; an effect the other way counts as inactive or inconclusive. Potency is read from the fitted curve at half-maximal effect.
SMILES,Caspase-1 inhib,GBA activity,Casp7 inh,ERK AVP inh,HEK293 cAMP ctrl,TSHR agonist
CC(=O)O[C@H]1C[C@H]2CC[C@@H]3[C@@H](CC[C@]4(C)[C@H](OC(C)=O)[C@H]([N+]5(C)CCCCC5)C[C@@H]34)[C@]2(C)C[C@H]1[N+]1(C)CCCCC1,-1%[25.7 µM],·,0%[25.7 µM],-11%[25.7 µM],10%[25.6 µM],21%[25.6 µM]
O=C(O)C1CCCN1S(=O)(=O)c1cccc2cccnc12 (stereo not given),-3%,·,1%,·,3%,1%
CN(C)C(=O)c1ccc(-c2nccc(-n3ccnc3)n2)cc1,2%,·,0%,?,-4%,1%
O=C1C2C3C=CC(C3)C2C(=O)N1CNc1ccc(O)cc1 (stereo not given),?,12*,-25%,2%,3%,-1%
N#Cc1ccc2ccn(CC(=O)NC3CCCCCC3)c2c1,-1%,?,0%,4%,3.2µM*,?
Fc1ccc(-c2nnc(-c3ccc(Cl)cc3)o2)cc1,-2%,·,-1%,0%,?,?
N[C@H]1CCN(O)C1=O,-4%,·,0%,5%,2%,9%
O=C(c1csnn1)N1CCC2(CCN(Cc3ccccc3)CC2)CC1,-6%,·,-8%,22%,-6%,3%
CCOC(=O)Cc1csc(NC(=O)CSc2ncnc3c2cnn3-c2ccc(OC)cc2)n1,-7%,·,-2%,5µM*,?,?
NS(=O)(=O)c1ccc(NCc2nc3ccccc3[nH]2)cc1,-2%[11.5 µM],·,2%[11.5 µM],-4%[11.5 µM],4%[11.4 µM],-6%[11.4 µM]
COc1ccc(N2CSC3=C(C#N)C(c4ccc(OC)c(OC)c4)CC(=O)N3C2)c(OC)c1 (stereo not given),?,·,?,?,-3%,-1%
CCn1c(COc2cccc(OC)c2)nnc1SCC(=O)Nc1ccccc1C(=O)OC,-4%,>77,-1%,23%,16µM*,?
COc1ccccc1-c1ccc2ncnc(N3CCOCC3)c2c1,-2%,·,0%,10µM*,?,?
O=C(NCCc1ccccc1)c1cnn2c(C(F)F)cc(C3CC3)nc12,-2%,?,-2%,-7%,?,?
CC[C@@H]1OC(=O)[C@@H](C)[C@H](O[C@@H]2C[C@@](C)(OC)[C@@H](O)[C@H](C)O2)[C@H](C)[C@H](O[C@@H]2O[C@@H](C)C[C@@H](N(C)C)[C@H]2O)[C@@](C)(O)C[C@H](C)C(=O)[C@@H](C)[C@H](O)[C@@]1(C)O,·,·,·,·,-2%,2%
CN1CCN(c2cc3c(c4c2[nH]c2ccccc24)C(=O)CC(C)(C)C3)CC1,·,·,?,32µM*,-5%,12%
O=C(c1cccc2c1-c1ccccc1/C2=N/O)N1CCCCC1,-3%,·,-2%,-9%,13µM*,?
O=C1C(Cl)=C(NC2CCc3ccccc32)C(=O)c2ncccc21 (stereo not given),1.6µM*,·,?,?,-23%,?
COc1ccc(C(=O)Nc2cccc(-c3nc4ncccc4o3)c2C)cc1OC,-1%,>77,-1%,19%,3%,-1%
CCC(Sc1nc2ccccc2s1)C(=O)Nc1nnc(C)s1 (stereo not given),-3%,·,0%,?,20µM*,?
O=S(=O)(c1ccccc1)c1nc(-c2ccco2)oc1NCc1ccco1,-1%,>77,-5%,?,16%,18%
Cn1c(C(=O)OC(C(=O)NC2CCCC2)c2ccncc2)cc2sccc21 (stereo not given),-3%,>77,-2%,3%,?,?
CC1=C(C(=O)Nc2ccccc2)C(c2ccc3c(c2)OCO3)C2=C(CCCC2=O)N1 (stereo not given),-8%,>77,-9%,2%,16µM*,?
COc1ccc(-c2cc(C(F)F)n3ncc(C(=O)N4CCSCC4)c3n2)cc1,?,>77,-24%,-12%,?,?
Cc1ccc(CCCC(=O)O)cc1C,-1%[11.5 µM],·,0%[11.5 µM],-18%[11.5 µM],26%[11.4 µM],5%[11.4 µM]
SMILES,Caspase-1 inhib,GBA activity,Casp7 inh,ERK AVP inh,HEK293 cAMP ctrl,TSHR agonist
CC1CCC(n2c(=S)[nH]c3ccccc3c2=O)CC1 (stereo not given),-5%,·,-1%,3%,-9%,18%
CCCOc1ccc(C2C(C(=O)OC)=CN(CCOC)C=C2C(=O)OC)cc1,·,·,?,69%,25µM*,?
Cn1c(C(=O)N(Cc2ccccc2)Cc2ccccn2)cc2sccc21,-2%,i,-25%,1%,16µM*,?
CC(=O)O[C@H]1CC[C@@]2(C)[C@@H](CC[C@H]3[C@H]2CC(=O)[C@@]2(C)[C@@H]3C[C@H]3CC(C)=CC(=O)[C@H]32)C1,0%[11.5 µM],·,-4%[11.5 µM],23%[11.5 µM],-9%[11.4 µM],-1%[11.4 µM]
CCOC(=O)C1CCCN(C(=O)c2cnn3c(C(F)F)cc(-c4ccc(C)cc4)nc23)C1 (stereo not given),-14%,>77,-15%,-15%,7.9µM*,?
CC(C)c1ccc(NC(=O)C2CCN(S(C)(=O)=O)CC2)cc1,-1%,12*,-1%,-34%,1%,-5%
CC(=O)CCc1oc2ccc(NC(C)=O)cc2c1-c1ccc(C)o1,-10%,>77,-9%,32µM*,3%,·
Cc1cc(=O)c2c(O)cc(O)c(C)c2o1,1%,·,-1%,-17%,·,·
COc1ccc(-c2ccc(-c3noc(-c4ccccc4OC)n3)c(OC)n2)cc1,·,12*,?,-3%,3%,2%
O=C(O)[C@H]([C@H]1NCCS1)N1Cc2ccccc2C1,-1%[11.5 µM],·,1%[11.5 µM],3%[11.5 µM],2%[11.4 µM],3%[11.4 µM]
CCC(=O)Nc1nonc1-c1nc2ccccc2n1N(C(=O)CC)C(=O)CC,0%,>77,-7%,4%,9%,6%[11.4 µM]
CCC(C)(C)n1nnnc1C(c1ccncc1)N1CCN(c2cccc(OC)c2)CC1 (stereo not given),-1%,>77,-1%,-4%,2.5µM*,?
C[C@H](C(=O)c1ccccc1)[C@@H](c1ccccc1)N1CCOCC1,1%[11.5 µM],·,0%[11.5 µM],-7%[11.5 µM],?,?
Cc1ccc2oc(=O)n(Cc3ccccc3OC(C)C)c2c1,-3%,>77,-3%,-11%,25µM*,?
Cc1ccc(C)c(Cn2cnc3c(nnn3-c3ccc(F)cc3)c2=O)c1,3%,>77,-2%,-2%,1µM*,?
CN(C)c1ncc2nc(-c3ccc(Cl)cc3)c(=O)n(Cc3ccc(F)cc3)c2n1,·,·,?,2%,6%[0.457 µM],-7%
O=C1COC(c2ccccc2O)=NN1CCCN1CCCC1,-13%[11.5 µM],·,0%[11.5 µM],-15%[11.5 µM],1%[11.4 µM],4%[11.4 µM]
Nc1nc(N2CCN(C/C=C/c3ccccc3)CC2)nc2ccccc12,-2%,8.4*,0%,-21%,-42%,?
c1ccc(-c2noc(CSc3nnc(Cc4cccs4)n3-c3ccccc3)n2)cc1,?,>77,-28%,-27%,25µM*,?
CCOC(=O)c1[nH]c(C)c(CN(CCc2ccccc2)S(C)(=O)=O)c1C,3%,·,0%,0%,20%,32µM*
CCCn1c(C)nc2c(NCc3ccccc3)nc(C)nc21,-1%,·,1%,?,54%,11%

# High-throughput results: PubChem BioAssay, National Center for Advancing Translational Sciences (NCATS)
